Results filed as inconclusive are left out. The source made the active and inactive calls. Unless noted, calls follow the shape of the dose curve; as a rule, active = well fitted curve in the direction sought with a large enough effect; inconclusive = small, poorly fitted or top-dose-only effect, or another doubt; inactive = no such curve, though single readings can be large; an effect the other way counts as inactive or inconclusive.
What was measured:
[1] = molecular target: Pyruvate kinase PKM (Homo sapiens) (UniProt P14618); assay: qHTS Assay for Activators of Human Muscle Pyruvate Kinase (AID 954; active = well fitted curve in the direction sought with a large enough effect, not every such curve was filed as active)
Chain of Pyruvate kinase PKM (Homo sapiens) (P14618 whole entry, looked up): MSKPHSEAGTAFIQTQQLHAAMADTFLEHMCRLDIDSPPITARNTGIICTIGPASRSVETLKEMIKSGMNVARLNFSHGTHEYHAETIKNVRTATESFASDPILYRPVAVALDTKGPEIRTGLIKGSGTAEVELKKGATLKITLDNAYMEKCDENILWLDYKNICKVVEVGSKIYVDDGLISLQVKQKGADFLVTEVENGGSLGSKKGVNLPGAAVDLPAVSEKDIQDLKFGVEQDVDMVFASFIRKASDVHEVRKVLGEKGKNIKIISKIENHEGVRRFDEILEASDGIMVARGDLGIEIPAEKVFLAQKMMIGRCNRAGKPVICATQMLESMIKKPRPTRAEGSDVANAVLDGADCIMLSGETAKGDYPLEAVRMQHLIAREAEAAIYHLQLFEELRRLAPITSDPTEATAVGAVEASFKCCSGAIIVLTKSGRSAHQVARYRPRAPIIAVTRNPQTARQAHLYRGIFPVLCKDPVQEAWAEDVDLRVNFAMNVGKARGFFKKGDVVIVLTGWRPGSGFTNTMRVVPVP
Method in brief: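 A coupled luminescent readout tracked ATP made from ADP by purified PKM2. Final conditions included 0.1 nM enzyme, PEP and ADP at 0.5 and 0.1 mM, pH 7.2 imidazole buffer with BSA, and a one-hour room-temperature reaction.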

[2] = MultiTox-Fluor Cytotoxicity Assay - LYMP1-001 - Live Cells (AID 947)
[3] = Cell Viability - LYMP1-002 - Assay at 16 hr (AID 948)
Method in brief: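 ATP luminescence (CellTiter-Glo) was measured after 16 hr compound exposure at 37 C of 2500 lymphoblastoid LYMP1-002 cells per well. Concentration-response curves were fitted with the Hill equation to give AC50.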

[4] = MultiTox-Fluor Cytotoxicity Assay - LYMP1-002 - Live Cells (AID 955);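 also: cells exposed to compound for 16 hours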
Method in brief: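 LYMP1-002 lymphoblastoid cells; 2500 cells/well; 16 hr compound exposure, 37 C; MultiTox-Fluor reagent 60 min RT; live-cell fluorescence Ex/Em=405/510; qHTS concentration-response, Hill-equation AC50; tetraoctylammonium bromide positive control.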

[5] = MultiTox-Fluor Cytotoxicity Assay - LYMP1-003 - Live Cells (AID 962);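 also: cells exposed to compound for 16 hours at 37 °C; cytotoxic hits lower the live-cell protease signal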
Method in brief: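 Readout: live-cell fluorescence (Ex/Em=405/510) from GF-AFC cleavage after 60 min MultiTox-Fluor reagent at room temperature. Lymphoblastoid LYMP1-003 cells, 16 hr compound treatment, 37 C. Concentration-response fitted to standard Hill equation for AC50.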

[6] = Cell Viability - LYMP1-003 - Assay at 24 hr (AID 963)
Method in brief: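 CellTiter-Glo luminescence (intracellular ATP) read after 24 hr, 37 C compound exposure of 2500 LYMP1-003 human lymphoblastoid cells/well in complete medium; qHTS concentration series; AC50 via standard Hill equation.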

[7] = Cell Viability - LYMP1-003 - Assay at 40 hr (AID 964); also: nearly all actives have a fitted effect of over 60% in size; also: potency is read from the fitted curve at half-maximal effect
Method in brief: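 LYMP1-003 lymphoblastoid cells, 2500/well; 5 hr preincubation, 40 hr compound exposure, 37 C; CellTiter-Glo 30 min RT; luminescence; Hill-fit AC50. Positive control tetraoctylammonium bromide.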

[8] = Cell Viability - LYMP2-003 (AID 965);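 also: cells exposed to compounds for 24 h before reading; nearly all actives have a fitted effect of over 50% in size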
Method in brief: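 CellTiter-Glo luminescence quantified ATP loss after 24 h compound treatment of LYMP2-003 lymphoblastoid cells at 37 C. Titration series were fitted with the standard Hill equation to give AC50.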

[9] = Cell Viability - LYMP2-004 (AID 966); also: nearly all actives have a fitted effect of over 65% in size
Method in brief: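 Luminescent ATP read-out (CellTiter-Glo, 30 min RT) after 24 hr compound exposure at 37 C; 2500 lymphoblastoid cells/well, complete medium. Decrease in ATP = cytotoxicity; AC50 from standard Hill model.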

[10] = Cell Viability - LYMP2-005 (AID 967); also: series mostly up to about 92 µM
Method in brief: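 LYMP2-005 human lymphoblastoid cells (2500/well) were treated with compounds for 24 h at 37 C. Intracellular ATP was then measured by CellTiter-Glo luminescence after 30 min at room temperature. AC50 values came from Hill-equation fits of qHTS concentration-response data.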

[11] = Cell Viability - LYMP2-009 (AID 968); also: series mostly up to about 92 µM; nearly all actives have a fitted effect of over 55% in size
[12] = Cell Viability - LYMP2-011 (AID 969);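 also: cells exposed to compound for 24 hours; nearly all actives have a fitted effect of over 60% in size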
Method in brief: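 Luminescent ATP read-out (CellTiter-Glo, 30 min RT) after 24 hr compound exposure at 37 C in human lymphoblastoid cells, 2500 cells/well. Decreasing ATP indicates cytotoxicity; AC50 from standard Hill fit.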

[13] = Cell Viability - LYMP2-013 (AID 970); also: series mostly up to about 92 µM; nearly all actives have a fitted effect of over 55% in size
Method in brief: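 CellTiter-Glo luminescence (cellular ATP) read after 30 min at RT. Cells: human lymphoblastoid line, 2500/well, 24 hr compound exposure at 37 C. Tetraoctylammonium bromide positive control; AC50 via standard Hill fit of qHTS titrations.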

[14] = Cell Viability - LYMP2-015 (AID 971); also: nearly all actives have a fitted effect of over 55% in size
Method in brief: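 qHTS cytotoxicity: 2500 cells/well, 5 hr 37 C, compound 24 hr 37 C, CellTiter-Glo 30 min RT, luminescence. Loss of ATP = toxicity; AC50 via standard Hill fit.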

[15] = Cell Viability - LYMP2-017 (AID 972);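 also: series mostly up to about 92 µM; cells exposed to compound for 24 hours at 37 °C; nearly all actives have a fitted effect of over 55% in size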
Method in brief: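 Luminescent ATP read-out (CellTiter-Glo, 30 min RT) reports viable cell number. Cells: human lymphoblastoid line, 2500 per well, 5 hr preincubation, 24 hr compound exposure at 37 C. AC50 is derived from qHTS concentration-response data using the standard Hill model.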

[16] = Cell Viability - LYMP2-019 (AID 973); also: nearly all actives have a fitted effect of over 55% in size
Method in brief: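 qHTS, 1536-well; 2500 cells/well; 5 hr pre-incubation, 24 hr compound exposure, 37 C; CellTiter-Glo added, 30 min RT; luminescence read; AC50 via standard Hill equation.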

[17] = Cell Viability - LYMP2-021 (AID 974)
Method in brief: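 ATP luminescence (CellTiter-Glo, 30 min RT) after 24 h compound exposure at 37 C; 2500 human lymphoblastoid cells/well, 5 h settle beforehand. Cytotoxicity = concentration-dependent ATP drop, AC50 by Hill fit.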

[18] = MultiTox-Fluor Cytotoxicity Assay - LYMP1-002 - Dead Cells (AID 960); also: nearly all actives have a fitted effect of over 60% in size; also: potency is read from the fitted curve at half-maximal effect
Method in brief: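 Readout: fluorescence at 485/520 from cell-impermeant bis-AAF-R110 cleaved by proteases leaking from damaged cells. LYMP1-002 lymphoblastoid line, 16 hr compound treatment at 37 C, concentration-response in qHTS format; Hill-equation AC50 values.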

[19] = molecular target: Pyruvate kinase (Leishmania mexicana) (UniProt Q27686); assay: qHTS Validation Assay for Activators of Leishmania Mexicana Pyruvate Kinase (AID 959)
Chain of Pyruvate kinase (Leishmania mexicana) (Q27686 2-499 E452W): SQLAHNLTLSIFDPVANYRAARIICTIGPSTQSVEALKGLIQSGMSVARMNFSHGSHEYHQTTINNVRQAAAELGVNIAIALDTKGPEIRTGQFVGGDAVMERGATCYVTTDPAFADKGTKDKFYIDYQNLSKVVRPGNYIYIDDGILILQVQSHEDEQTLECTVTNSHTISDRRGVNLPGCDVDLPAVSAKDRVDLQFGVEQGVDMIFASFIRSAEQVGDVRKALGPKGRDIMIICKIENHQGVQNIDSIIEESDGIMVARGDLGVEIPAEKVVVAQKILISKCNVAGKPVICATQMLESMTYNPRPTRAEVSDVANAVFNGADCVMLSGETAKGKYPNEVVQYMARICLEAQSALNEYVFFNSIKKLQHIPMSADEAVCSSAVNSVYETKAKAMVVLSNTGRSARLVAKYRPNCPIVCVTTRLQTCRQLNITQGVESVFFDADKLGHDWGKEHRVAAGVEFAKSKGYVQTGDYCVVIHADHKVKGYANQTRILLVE
Method in brief: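 Luminescent ATP detection (PKLight) after a 1 h room-temperature reaction of 0.2 nM LmPYK E451W mutant with 0.5 mM PEP and 0.1 mM ADP at pH 7.2. Activity is normalized to DMSO-only control wells.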

[20] = molecular target: Pyruvate kinase PKM (Homo sapiens) (UniProt P14618); assay: qHTS Assay for Inhibitors of Human Muscle Pyruvate Kinase (AID 958); details: purified human PKM enzyme activity
Method in brief: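 Luminescence from a luciferase ATP-detection/stop reagent reported PKM2 activity. Reactions contained 0.1 nM purified human enzyme, 0.5 mM PEP, 0.1 mM ADP and 7 mM MgCl2 at pH 7.2, run 1 h at RT.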

Measured: Potency

Clc1ccccc1C(c1ccccc1)(c1ccccc1)n1ccnc1
inactive: [1]

NS(=O)(=O)c1cc2c(cc1Cl)NCNS2(=O)=O
not listed: [18] | [19] | [20]
inactive: all other assays above

Cn1c(=O)c2c(ncn2C)n(C)c1=O
not listed: [19] | [20]
inactive: all other assays above

Cc1cn([C@H]2C[C@H](N=[N+]=[N-])[C@@H](CO)O2)c(=O)[nH]c1=O
not listed: [1] | [19] | [20]
inactive: all other assays above

CN1C(C(=O)Nc2ccccn2)=C(O)c2ccccc2S1(=O)=O
inactive: [1]

NCCS(=O)(=O)O
not listed: [19] | [20]
inactive: all other assays above

Cn1c(=O)c2[nH]cnc2n(C)c1=O
not listed: [19] | [20]
inactive: all other assays above

O=c1c(O)c(-c2ccc(O)c(O)c2)oc2cc(O)cc(O)c12
inactive: [1]

CC(C)NCC(O)c1ccc(O)c(O)c1 (stereo not given)
not listed: [1] | [7] | [19] | [20]
inactive: all other assays above

N[C@@H](Cc1c[nH]c2ccc(O)cc12)C(=O)O
not listed: [19] | [20]
inactive: all other assays above

NCCCCCC(=O)O
inactive: [1]

O=c1c(-c2ccc(O)cc2)coc2cc(O)cc(O)c12
not listed: [20]
inactive: all other assays above

Clc1ccc(C(c2ccccc2Cl)C(Cl)Cl)cc1 (stereo not given)
not listed: [19] | [20]
inactive: all other assays above

NC12CC3CC(CC(C3)C1)C2
inactive: [1]

CCOC(=O)Nc1ccc(NCc2ccc(F)cc2)nc1N
inactive: [1]

CN(C)CCOC(c1ccccc1)c1ccccc1
inactive: [1]

Cc1cn([C@H]2C=C[C@@H](CO)O2)c(=O)[nH]c1=O
not listed: [19] | [20]
inactive: all other assays above

CC(C)C(=O)Nc1ccc([N+](=O)[O-])c(C(F)(F)F)c1
not listed: [13] | [16] | [18] | [19] | [20]
inactive: all other assays above

CC(C)Cc1ccc(C(C)C(=O)O)cc1 (stereo not given)
inactive: [1]

NC(=O)OCC(COC(N)=O)c1ccccc1
inactive: [1]

Nc1c2c(nc3ccccc13)CCCC2
not listed: [19] | [20]
inactive: all other assays above

COc1ccc2[nH]cc(CCNC(C)=O)c2c1
not listed: [19] | [20]
inactive: all other assays above

Cc1ccc(-c2cc(C(F)(F)F)nn2-c2ccc(S(N)(=O)=O)cc2)cc1
not listed: [1] | [2] | [18] | [19] | [20]
inactive: all other assays above

O=c1[nH]cc(F)c(=O)[nH]1
not listed: [7] | [14] | [15] | [19] | [20]
inactive: all other assays above

CC(COc1ccccc1)N(CCCl)Cc1ccccc1 (stereo not given)
inactive: [2] | [3] | [4] | [18] | [5] | [6] | [7] | [8] | [9] | [10]

Cc1cc(C(C)(C)C)cc(C)c1CC1=NCCN1
inactive: [1]

COc1ccc(CCN(C)CCCC(C#N)(c2ccc(OC)c(OC)c2)C(C)C)cc1OC (stereo not given)
inactive: [2] | [3] | [4] | [18] | [5] | [6] | [7]

COc1ccc(C2CNC(=O)C2)cc1OC1CCCC1 (stereo not given)
inactive: [1]

O=C(c1ccc(F)cc1)C1CCN(CCn2c(=O)[nH]c3ccccc3c2=O)CC1
inactive: [1]

Cc1ccccc1N1C(=O)c2cc(S(N)(=O)=O)c(Cl)cc2NC1C (stereo not given)
inactive: [1]

Nc1ccn([C@H]2CC[C@@H](CO)O2)c(=O)n1
not listed: [19] | [20]
inactive: all other assays above

O=C(C1CCCCC1)N1CC(=O)N2CCc3ccccc3C2C1 (stereo not given)
inactive: [1]

CCC1(c2ccccc2)C(=O)NCNC1=O
not listed: [19] | [20]
inactive: all other assays above

COc1ccc2c(c1)c(CC(=O)O)c(C)n2C(=O)c1ccc(Cl)cc1
not listed: [19] | [20]
inactive: all other assays above

CN1CCN(CCCN2c3ccccc3Sc3ccc(Cl)cc32)CC1
inactive: [1]

O=C(Nc1ccc([N+](=O)[O-])cc1Cl)c1cc(Cl)ccc1O
active: [20] 3160 nM

Cn1ccc2cc3c(cc21)CCN3C(=O)Nc1cccnc1
active: [20] 6310 nM

COc1cc2c(c(OC)c1OC)-c1ccc(OC)c(=O)cc1[C@@H](NC(C)=O)CC2
inactive: [9] | [13]
active: [18] 50.1 nM | [7] 20 nM
